16 compounds from PubChem BioAssay (EPA / NIEHS) can be followed below.

Inconclusive results are not listed. Calls of active or inactive are those of the source. The calls were made as follows: active = hit-call score of the fitted dose curve at least 0.9, where 1 is the maximum; inconclusive = response in the unintended direction; inactive = score below 0.9.

In general, AC50 refers to the concentration giving half of the maximal activity seen.

The nature of assay [1]: TOX21_p53_BLA_p2_viability: Viability Assessment in the Tox21 HCT-116 p53 Agonism Beta-lactamase Assay, Phase 2 (AID 2283591).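 Also: actives lower the ATP signal meaning cytotoxicity.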 The gist of the method:
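HCT116 p53-bla cells, 4000/well, dosed after 5 h plating (217-fold dilution of DMSO stocks) and incubated 16 h at 37C. Viability taken as cellular ATP by CellTiter-Glo luminescence after 30 min RT; signal loss marks cytotoxicity.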

The target in assay [2] is Cellular tumor antigen p53 (Homo sapiens) (UniProt P04637). In words: TOX21_p53_BLA_p2_ratio: Tox21 HCT-116 p53 Agonism Beta-lactamase Assay, Ratio, Phase 2 (AID 2283592). The gist of the method:
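Readout: blue/green (460/530 nm) FRET emission ratio after 2 h CCF4-AM loading at room temperature, excitation 405 nm. HCT116 p53 bla cells, 16 h compound exposure at 37C, 5% CO2; agonist direction fitted against DMSO baseline.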

A short description of assay [3]: TOX21_p53_BLA_p3_viability: Viability Assessment in the Tox21 HCT-116 p53 Agonism Beta-lactamase Assay, Phase 3 (AID 2283593).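 Also: cells exposed to compound for 16 h before reading.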 The gist of the method: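 HCT116 cells, 4000/well, dosed 5 h after plating by pin transfer (217-fold dilution from DMSO stock) and incubated 16 h at 37C, 5% CO2. Viability read as ATP luminescence with CellTiter-Glo after 30 min at room temperature.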

The target in assay [4] is Cellular tumor antigen p53 (Homo sapiens) (UniProt P04637). In words: TOX21_p53_BLA_p3_ratio: Tox21 HCT-116 p53 Agonism Beta-lactamase Assay, Ratio, Phase 3 (AID 2283596). The method in brief: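 Cells were seeded at 4000/well, rested 5 h at 37C, then dosed with DMSO compound solutions (217-fold dilution) for 16 h. CCF4-AM substrate was loaded for 2 h at room temperature, and the 460/530 nm emission ratio was fitted for gain of signal versus DMSO.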
Cellular tumor antigen p53 (Homo sapiens), sequence (P04637 whole entry, looked up): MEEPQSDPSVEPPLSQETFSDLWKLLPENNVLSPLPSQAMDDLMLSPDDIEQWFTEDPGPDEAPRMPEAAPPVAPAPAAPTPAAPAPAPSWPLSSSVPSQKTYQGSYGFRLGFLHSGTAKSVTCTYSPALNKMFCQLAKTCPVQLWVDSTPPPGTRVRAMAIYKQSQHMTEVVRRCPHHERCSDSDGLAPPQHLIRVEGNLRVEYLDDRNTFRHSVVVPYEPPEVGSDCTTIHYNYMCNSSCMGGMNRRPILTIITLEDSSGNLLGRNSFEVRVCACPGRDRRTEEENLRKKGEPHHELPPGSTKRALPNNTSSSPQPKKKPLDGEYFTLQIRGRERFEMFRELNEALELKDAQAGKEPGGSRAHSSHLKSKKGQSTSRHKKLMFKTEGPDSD

Assay [5] shares this target. In words: TOX21_p53_BLA_p5_ratio: Tox21 HCT-116 p53 Agonism Beta-lactamase Assay, Ratio, Phase 5 (AID 2283599). The gist of the method:
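HCT-116 p53-bla cells (4000/well) plated 5 h, dosed with compound (217-fold DMSO dilution) for 16 h at 37 C; CCF4-AM substrate 2 h at room temperature. Activity is the 460/530 nm emission ratio (405 nm excitation), fitted in gain-of-signal direction versus DMSO.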

The nature of assay [6]: TOX21_p53_BLA_p5_viability: Viability Assessment in the Tox21 HCT-116 p53 Agonism Beta-lactamase Assay, Phase 5 (AID 2283600). The gist of the method:
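ATP luminescence (CellTiter-Glo, 30 min, RT) served as the viability read-out, with loss of signal indicating cytotoxicity. Compounds in DMSO were pinned at a 217-fold dilution onto 4000 cells/well and incubated 16 h, 37C.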

The target in assay [7] is Cellular tumor antigen p53 (Homo sapiens) (UniProt P04637). In words: TOX21_p53_BLA_p4_ratio: Tox21 HCT-116 p53 Agonism Beta-lactamase Assay, Ratio, Phase 4 (AID 2283601). The gist of the method:
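HCT-116 p53 beta-lactamase reporter cells (4000/well) preincubated 5 h, then compound (217-fold dilution of DMSO stock) for 16 h at 37C. CCF4-AM substrate added 2 h at room temperature; 460/530 nm emission ratio fitted upward versus DMSO.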

As for `CCNC1(c2cccs2)CCCCC1=O` (centres undefined), the outcome in assay [1], in assay [2], in assay [3], in assay [4] and in assay [5] was inactive.

Take `Fc1ccc(C(OCCN2CCN(CCCc3ccccc3)CC2)c2ccc(F)cc2)cc1`: the AC50 in assay [1] was 33 µM (active); in assay [2], 33.7 µM (active); in assay [3] it was 31 µM (active); in assay [4], 24.9 µM (active); in assay [5], 40.4 µM (active); in assay [6], 38.4 µM (active). Besides, the AC50 in assay [7] is 39 µM (active).

For the compound `C=CC1CC=CCC1` (centres undefined), the compound was called inactive in assay [1], in assay [2], in assay [3], in assay [4] and in assay [5].

With `O=CC(Br)(Br)Br`, the outcome in assay [1], in assay [3], in assay [4] and in assay [7] was inactive. Further, the AC50 in assay [2] was 82.7 µM (active); in assay [5], 29.9 µM (active).

With `O=[N+]([O-])C(Br)Br`, the call in assay [1], in assay [2], in assay [3], in assay [4], in assay [5] and in assay [6] was inactive. In addition, the result in assay [7] was inactive.

With `COC(=O)C(c1ccccc1)C1CCCCN1` (centres undefined), the outcome in assay [1], in assay [2], in assay [3], in assay [4], in assay [5] and in assay [7] was inactive.

As for `C[C@@H](CO)NC(=O)[C@@H]1C=C2c3cccc4[nH]cc(c34)C[C@H]2N(C)C1`, the outcome in assay [1], in assay [2], in assay [3], in assay [4], in assay [5] and in assay [6] was inactive. The result in assay [7] was inactive.

Regarding `N#CC1(N=NC2(C#N)CCCCC2)CCCCC1`, the result in assay [1], in assay [2], in assay [3], in assay [4], in assay [5] and in assay [7] was inactive.

As to `NC(=O)CS(=O)C(c1ccccc1)c1ccccc1` (centres undefined), the compound was called inactive in assay [1], in assay [2], in assay [3], in assay [4], in assay [5] and in assay [6].

As for `CC(C)(C)NCC(O)c1ccccc1Cl` (centres undefined), the compound was called inactive in assay [1], in assay [2], in assay [3], in assay [4], in assay [5] and in assay [7].

`COc1ccc(Cc2nccc3cc(OC)c(OC)cc23)cc1OC`: the result in assay [1], in assay [2], in assay [3], in assay [4], in assay [5] and in assay [6] was inactive. Moreover, in assay [7], the result was inactive.

On to `CNC(C)[C@@H]1CC[C@@H](N)[C@@H](O[C@H]2[C@H](O)[C@@H](O[C@H]3OC[C@](C)(O)[C@H](NC)[C@H]3O)[C@H](N)C[C@@H]2N)O1` (some centres undefined) (tested in a mixture with another compound), for which the compound was called inactive in assay [1], in assay [2], in assay [3], in assay [4] and in assay [6].

In the case of `CC(C)[N+](C)(CCC(C(N)=O)(c1ccccc1)c1ccccc1)C(C)C`, the compound was called inactive in assay [1], in assay [2], in assay [3], in assay [4], in assay [5] and in assay [6]. The result in assay [7] was inactive.

As to `O=[N+]([O-])/C=C/c1ccccc1`, the call in assay [1], in assay [3], in assay [4], in assay [5] and in assay [7] was inactive. The half-maximal activity concentration (AC50) in assay [2] was 12 µM (active).

Consider `CC[N+](C)(CC)CCOC(=O)C(O)(c1ccccc1)c1ccccc1`, for which the call in assay [1], in assay [2], in assay [3], in assay [4], in assay [5] and in assay [6] was inactive. Further, the outcome in assay [7] was inactive.

On to `C1CCC2CCCCC2C1` (centres undefined), for which the compound was classed as inactive in assay [1], in assay [2], in assay [3], in assay [4], in assay [5] and in assay [7].
